Hit rate of the full screen: of about 220,000 compounds, about 8,200 (3.7%) were called active.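 How the source made its calls: active means compounds that reduced the stress-induced luciferase reporter signal by more than about 70% of percent inhibition (limit read from the data); inactive means the rest.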 Only a selection was taken, and actives are over-represented in it overall.
Assay: blockers of ER-stress CHOP reporter expression – cell-based, unfolded protein response, luciferase reporter, primary screen (AID 2732);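 further: 0% = tunicamycin plus vehicle and 100% = wells without tunicamycin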
Conditions: CHO-K1 CHOP-promoter luciferase, tunicamycin-induced, 15-18 h; at 10 µM; active compounds read high

| SMILES | inhibition |
| --- | --- |
| Cc1ccc2c(c1)C1CN(C)CCC1N2C(=O)Cn1nnc(-c2ccccc2F)n1 (stereo not given) | 3.99% (inactive) |
| COC(=O)N(c1ccc(OC)cc1)P1(=S)OCCC(C)O1 (stereo not given) | -1.61% (inactive) |
| CCCCC(=O)N/N=C/c1c(O)n(-c2ccccc2)c(=O)[nH]c1=O | -1.28% (inactive) |
| COc1cc(C(c2c(O)c3ccccc3oc2=O)c2c(C)n(C)n(-c3ccccc3)c2=O)ccc1O (stereo not given) | 8.54% (inactive) |
| CN(C)CC1Oc2ccccc2OC1(O)c1ccccc1 (stereo not given) | 88.8% (active) |
| CCCCCn1c(=O)c(C(=O)NCc2ccccn2)c(O)c2ccccc21 | 40.5% (inactive) |
| CN(C)c1ccc(/C=C2\CC3C4CC=C5CC(O)CCC5(C)C4CCC3(C)C2=O)cc1 (stereo not given) | 96% (active) |
| CCOC(=O)c1ncn2c1[C@@H]1CCCN1C(=O)c1cc(OC)ccc1-2 | -1.91% (inactive) |
| CN1CCN(C(=S)SCC(=O)Nc2ccc(Cl)cc2C(=O)c2ccccc2)CC1 | 35% (inactive) |
| COc1ccc2c(c1O)-c1cccc3c1[C@@H](C2)N(C)CC3 | -0.63% (inactive) |
| CC(=C1C(=O)c2ccccc2C1=O)N1CCN(CCN=Cc2c(O)n(C)c(=O)n(C)c2=O)CC1 | -9.11% (inactive) |
| Cc1ccc(-n2c(C)cc(/C=C3\C(=O)NC(=O)N(C)C3=O)c2C)cc1C | 78.5% (active) |
| O=C1NC(=O)N(Cc2ccco2)C(=O)/C1=C\c1ccc(-c2ccc(F)cc2)o1 | 4.85% (inactive) |
| COc1ccc(CN2C(=O)NC(=O)/C(=C\c3ccc(OC)c(OC)c3OC)C2=O)cc1 | -5.09% (inactive) |
| CCN1c2nc3c(C)cccn3c(=O)c2CC2(C(=O)N(C)C(=O)N(C)C2=O)C1C (stereo not given) | 6.18% (inactive) |
| COc1ccc(-n2c(-c3ccccc3)nc3ccccc3c2=O)cc1 | -0.77% (inactive) |
| CCCCn1c(O)c(C(CC)=NCc2ccco2)c(=O)[nH]c1=O | 6.6% (inactive) |
| CC(=O)N1CN2CN(C(C)=O)CC(C(=O)c3ccc(Br)cc3)(C2)C1 | 5.64% (inactive) |
| O=C1NC(=O)N(CCc2ccc(F)cc2)C(=O)/C1=C/C=C/c1ccccc1 | 79.8% (active) |
| O=C(O)C1C2CCC(O2)C1C(=O)O (stereo not given) | -11.8% (inactive) |
| O=C(CCNS(=O)(=O)c1ccccc1)Nc1ccc(Cl)cc1C(=O)c1ccccc1 | -12.3% (inactive) |
| CCN1CCN(c2ccc([N+](=O)[O-])cc2C#N)CC1 | 8.37% (inactive) |
| C=CCN1CCC2(C)c3cc(O)ccc3CC1[C@@H]2C (stereo not given in full) | 9.89% (inactive) |
| Cc1cc(C=C2C(=O)NC(=O)NC2=O)c(C)n1-c1ccncc1 | 16.7% (inactive) |
| CCCCCCCCCCCCn1ccc(=N)cc1 | 90.9% (active) |
